Measurements reported in PubChem BioAssay AID1347147 (National Center for Advancing Translational Sciences (NCATS), 2019).
Inconclusive results are not listed. Activity calls are given as the source filed them. The call rests on the fitted dose curve; in most records, active means well fitted inhibition curve with a large enough effect; inconclusive means small, poorly fitted or top-dose-only effect; inactive means no such curve, though single readings can be large or run the other way.

Target: N-terminal Xaa-Pro-Lys N-methyltransferase 1 (Homo sapiens) (UniProt Q9BV86)
Sequence (Q9BV86 whole entry, looked up): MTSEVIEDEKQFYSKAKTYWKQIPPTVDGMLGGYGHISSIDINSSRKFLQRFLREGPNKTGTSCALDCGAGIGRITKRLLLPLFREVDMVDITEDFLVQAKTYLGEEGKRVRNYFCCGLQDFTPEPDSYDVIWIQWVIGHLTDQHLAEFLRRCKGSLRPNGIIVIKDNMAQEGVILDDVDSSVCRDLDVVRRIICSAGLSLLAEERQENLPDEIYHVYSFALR
Experiment: qHTS Assay for Inhibitors of N-terminal methyltransferase 1 (NTMT1): MTaseGlo Confirmatory Screen, Round 2
Settings: NTMT1 enzyme, MTase-Glo SAH luminescence; series mostly up to 57.4 µM; activity change, negative = inhibition: at the top concentration
Text: Assay Submitter (PI): Rong Huang Ph.D, Purdue University, West Lafayette, IN 47907
The N-terminal methytransferase 1 is the first methyltransferase that methylates protein alpha-N-amines and plays an important role in regulating cell mitosis, chromatin interactions and DNA repair. It is observed to be over-expressed in various cancer patient tissues like malignant melanoma and colorectal cancer tissues. Knockdown of NTMT1 in cancer cells causes cell mitotic defects and enhances sensitivity to DNA damaging chemotherapeutics. […] These critical cellular processes in which NTMT1 is implicated, coupled with emerging links to cellular dysfunction, strengthen the inference that NTMT1 is a compelling novel anticancer target. Progress have been made in understanding the molecular properties of NTMT1 and the biological consequences of protein alpha-N-terminal methylation, but there are no specific small molecule probes available for NTMT1 to fully characterize its MTase activity. To address this unmet need, a panel of assay is created and established to enable quantitative high-throughput screening (qHTS) for novel, potent, and selective small molecule NTMT1 inhibitors. Two orthogonal qHTS that use different reagents (ThioGlo vs. MTaseGlo) are developed for primary robotic screening against the NCATS chemical library of more than 400,000 small molecules. Identified inhibitors are reacquired, validated, and further characterized.
MTaseGlo Assay is a luminescence screen that measure the activity of methyltransferases based on the reaction product S-adenosyl homocysteine (SAH). The substrate SAM is converted to SAH upon enzyme activation. MTase-Glo reagent and detection solution convert SAH to ATP and measure the light from the luciferase reaction.
Early Translation Branch (ETB)
National Center for Advancing Translational Sciences (NCATS)
National Institute of Health (NIH)
NTMT1 enzyme, substrate SPKRIA, control peptide RCC1-6 is provided by the Huang laboratory.
In brief, 3 µL of enzyme mixture (final concentrations of 125 nM and 100 µM for NTMT1 and SAM, respectively) into all wells of a 1,536-well solid-bottom white plate (Greiner Bio One, Monroe, NC). 23 nL of DMSO or Ac-RCC1-10 (final concentration range 234 nM to 143 microM) was transferred via Wako Pin-tool (Wako Automation, Richmond, VA) and incubated (RT) for ~15 minutes. Next, 1 µL of substrate (final concentration 1 µM) or buffer was dispensed, and the reaction proceeded for 30 minutes (RT, protected from light) followed by a 1 microL addition of [5X] MTase-Glo Reagent(R). Samples were incubated (RT, protected from light) for 30 minutes to allow for SAH to be converted to ADP, followed by a 5 microL addition of [1X] MTase-Glo Detection Solution(R) to allow for ADP to be converted to ATP, which was then detected with a luciferase reaction. Samples were centrifuged for 15 seconds at 1,000 RPM's, followed by a RT incubation for 30 minutes. Plates were then read using Luminescence optics on a ViewLux detector. Data were normalized to no-enzyme (0% activity) and no-inhibitor (DMSO; 100%) controls, and the resulting percent inhibition data were fitted to a 4-parameter Hill equation using Graphpad Prism.
Potency means the concentration at half of the fitted maximal effect.

| SMILES | activity change, negative = inhibition | Potency |
| --- | --- | --- |
| CNCCc1c[nH]c2ccc(O)cc12 | -13.8% (inactive) |  |
| CN(N=O)c1cc(O)ccc1O | -20.8% (inactive) |  |
| CC(N)[C@H](O)c1ccc(O)c(O)c1 (stereo partly drawn) | 5.78% (inactive) |  |
| O=[N+]([O-])/C=C/c1ccc2c(c1)OCO2 | -1.23% (inactive) |  |
| NC(Cc1cc(O)c(O)cc1O)C(=O)O (stereo not drawn) |  | 15.8 µM (active) |
| COC[C@H]1OC(=O)c2coc3c2[C@@]1(C)C1=C(C3=O)C2CCC(=O)[C@@]2(C)C[C@H]1OC(C)=O (stereo partly drawn) | -18.3% (inactive) |  |
| CCn1cnc2c(Nc3cccc(Cl)c3)nc(N[C@@H]3CCCC[C@@H]3N)nc21 |  | 11.2 µM (active) |
| O=C1CC[C@@]2(O)C3Cc4ccc(O)c5c4C2(CCN3CC2CC2)[C@H]1O5 (stereo partly drawn) | -7.17% (inactive) |  |
| c1ccc(CCCN2CCN(CCOC(c3ccccc3)c3ccccc3)CC2)cc1 | -12.4% (inactive) |  |
| N#C/C(=C/c1ccc(O)c(O)c1)C(N)=S | -6.19% (inactive) |  |
| O=[N+]([O-])c1ccc2nc(N3CCNCC3)ccc2c1 | -8.93% (inactive) |  |
| NC(N)=Nc1ccc2[nH]c3c(c2c1)C[C@@]1(O)[C@H]2Cc4ccc(O)c5c4[C@@]1(CCN2CC1CC1)[C@H]3O5 |  | 25.1 µM (active) |
| N#CC(C#N)=Cc1ccc(O)c(O)c1 | -7.17% (inactive) |  |
| Clc1ccc(N2CC3CCC(C2)N3)nn1 | -3.62% (inactive) |  |
| O=[N+]([O-])c1cc(O)c(O)c([N+](=O)[O-])c1 | 5.85% (inactive) |  |
| CC(N)Cc1c[nH]c2ccc(O)cc12 (stereo not drawn) | -14.7% (inactive) |  |
| CC(C)=CCOc1c2occc2cc2ccc(=O)oc12 | -1.08% (inactive) |  |
| O=S1(=O)N(CCN2CC=C(c3c[nH]c4cc(F)ccc34)CC2)c2cccc3c2N1CCC3 | -14.3% (inactive) |  |
| CC(=O)c1c(O)c(C)c(O)c(Cc2c(O)c3c(c(C(=O)/C=C/c4ccccc4)c2O)OC(C)(C)C=C3)c1O | -7.89% (inactive) |  |
| NC(=O)CI |  | 8.91 µM (active) |
| NCC(O)c1cc(O)c(O)cc1F (stereo not drawn) | -1.51% (inactive) |  |
| COc1ccc2c(c[n+](C)c3c4cc5c(cc4ccc23)OCO5)c1OC | 6.45% (inactive) |  |
| CCCN(CCC)[C@H]1CCc2c(F)ccc(O)c2C1 | -16.5% (inactive) |  |
